# According to the supplement of paper PMC12632987:
# Whole data set: some 2,300 sequences, median “median log2 fold change of GCK-ALFA target abundance (FLAG IP / Myc IP barcode read proportion)” near 0.095, cut for the lowest 2% near -0.47. This excerpt belongs to a sample that is enriched for the lowest values.
# B1: LC3A_59_2012 (protein)
# chain: REEVREWVEKIYEAYDDVEKFYELVKKAYEELKKKYSDEELLKLVKEEVERLIKEGKDPRKMKAIYESFKAVIEIKDEEKQKEEIRLIILESEIEEIDEE
# B2: LC3A_3_1808 (protein)
# chain: MEERLEEVIKLLKEAGHSEETIKAFLEAAEALKEKGYEEALETLLELARELVDLPSELLLEMFEDVLELVETSDDSEEEITERIREIASTYRHEAEIEEL
# B3: LC3A_132_320 (protein)
# chain: MEEKARRIREEILRLIEEAEENIDDLEKVEELVEEIRELARRAEEELTPEQVAEIFEEAAEKADEVSLKADEEGKEDVALLMDGLSVELAALSIRAEEKI
# B4: LC3A_free_2_2172 (protein)
# chain: MKYRVIIDALGKPEGIAKLVKTLVDLGIEVEVTTEDGTKMTATKETVEEVVKYLLSKKEEIYVELEAVTDKEKADKALDELEKVAEETGISYIVSIEELE
# B5: LC3A_28_689 (protein)
# chain: NYIEELKKKAEEILEEAAAKGEEAYIEIDFERPITPEEVEEIMDKLEEYIKKYKLKKVNIVINILSENQSQETIDTIMDKAEELEKRIPNVTVIIALPEN
# B6: LC3A_3_1500 (protein)
# chain: LEEAVERLLEALREAGVSEADIAEARELLEKAREYLTEESIEAITETVRRLAHLPPRLVAAAVLTLLETILEKKLNDEEVKEKAELLAETAESFAESDER
# B7: LC3A_28_698 (protein)
# chain: SRVDEDIERARKIAEEAIAKGEDALIELTIRPDTTAEDVDRILATIRELAEKMSKTGKLYVVVDVESGVDQANIDRIADELDKLMEEIPNLTAVIALDED
# B8: LC3A_141_369 (protein)
# chain: KTVTLKLELKNSSLDEVIEKMEELEEEVLKAYEELGGGKVKVTVTLTFKNSKTGETTVIKEEFEADKEELEMLLEGVLIEAASYRLTENADITVTVTLEA
# B9: LC3A_28_725 (protein)
# chain: NELEESIEKALKKAKELAEKGKSDVIEITIPGNATQEDIEKVIKALEEIAEIVKDLESVSIVIDVEGGVKQEHIDKLADKAEEIEKKYPNVTVIIALDED
# B10: LC3A_free_0_2099 (protein)
# chain: MTTVVEVLGIIDNENDKEAAEAIAEELKKLGKKLSEEKGWKVTVELKKVNGSYVITVTIEGKGMSIEEGLEIADEIADKIERLAKEHGVEVTIYTSVYEE
# B11: LC3A_28_944 (protein)
# chain: MTIEEEIEKALKEAKEAKAKKEPAVITITVKGDATEEEIEKVIETIKEIAELLKDIKGSAIIVDVEKGVKEEHINKLLDTLDEIEKKYPNISAIMALDED
# B12: LC3A_28_943 (protein)
# chain: MSIEEDIEAALKEAKEAKKKGEPAVITITVKGTATQEEVDAVIKTIKEIAELLKDIKGSAIIVDIEAGVAQEHVDALMDTLDEIEKKYPNINAIAALDED
# B13: LC3A_3_1778 (protein)
# chain: ADELIEELLEALREAGKSEETIEAAREVAERLRERGFDEALETFVREMRRLLDVPDDILLDMLEEVLELLETEDLSEEEVIERIEELARLARAEAEIEEL
# B14: LC3A_132_256 (protein)
# chain: SEELYERFLEEAKELIDKIVDALKAGKDPSPYIKELDELAEEAAEKLSLEELERLVEEAEEYAEERFAERLDPNDPEARRALDIVEMILDSALIEAELRA
# B15: LC3A_132_258 (protein)
# chain: SEEKKEEFLEKFKELIDKIVEALQAGQDPSPYLKELDELAEEAAEELSLEELEELVEEAEKYARERFAERLDPNDPEARRTLLIVEMILDSALIESELRA
# B16: LC3A_28_714 (protein)
# chain: SPLEESIKKALEEAKEAAKKGEEAVIEIKVEGEITEEETEKVQKAIEEIAEITKDLKSTTIIVDVDGKVPQEHINKILDKGEEVEKKYPNVTVIFALDEN
# B17: LC3A_free_0_2103 (protein)
# chain: SVTVVEVVAISKEKWSEEKAKKLKEAAEKLAKELEEKYGMETEVKLEEIDGRQVLTIKAKKEGMSIDEGLEIADYIADHLEEKAKELGVEVEIYESVYEE
# B18: LC3A_3_1781 (protein)
# chain: AEARIAELLAALEAAGASPETIAAVRAAAEALRARGYEEALATFVEEMRRLLGLPDEIRLAFAQEVLRLIEENDLSEEELTEEIRRLARLARLEAEIEEL
# B19: LC3A_free_8_2489 (protein)
# chain: KSQELANLASDLLDELEEEVEKKAKELGASELDILDLSLLIGSTIAEAYSLSDESPEKIIEAVREGLEELIERAKEISEELAKKVKELSEKILKELEEKA
# B20: LC3A_3_1366 (protein)
# chain: MEEKIEELLEYLKKEGKSEETLEAVRKTLEALIEKGYEEAAETFIELMKKLSHLPDELLLDFAKEVLEKVENEDLSEEELIEFIKEEAKIAENEAEIIEL
# B21: LC3A_28_772 (protein)
# chain: MDIKENAAKAIAEAKAAAAAGEEAVIEIKVPDGATEEDIEIVIKALEEIAEITKDMKSISVVIDVDGGVKQEHLDKLAKAAEEIEEKYPNVTVIIALDEN
# B22: LC3A_free_39_2201 (protein)
# chain: SEEEFEKYKEELLKLAEKEGEEALKEAKELLKEIEGNVNLAKTVLEEVKRAVEEGADVLELLKELLKLVKELKKEGKSEEEIIKEMKAKADVIINLIPID
# B23: LC3A_28_1312 (protein)
# chain: SKLKKQFEEAIKEVEAAAAAGEPVVVTIDITAEEAEKELEEILKLLEELAKVASKAPGATIIIDVDEDVKPENLKKIAEKAEELEKKYPNVTVIIAIEDK
# B24: LC3A_127_171 (protein)
# chain: ELEELLEEALEVAEELSELLEEEDYDFEEIEELTRELLELAKKILELDPRAEDALETAEEMLELLEEMKEADEAEQKELKEHLLMLTEGLIIELLGLQLK
# B25: LC3A_free_39_2287 (protein)
# chain: SEEELEEAVERLEELLEEIEGVSEEEKEIILEAARESLEMAKAILEALEELRRLGGDVAEAAREIAALIRELRAAGASLEERTAAVIEKARDLVNLIPID
# B26: LC3A_132_291 (protein)
# chain: QQEKAEELKKEIKEIVEEMKENIDDEEKVRKLLEELEKLMKRAEKELSPELLAEVFEELSELLEELSEEFDEAGKEDLALEADSLAIEAASLALRAKEKI
# B27: LC3A_127_206 (protein)
# chain: KEKELLKKAEKLAEKAEEAVDKIPKEGEKAREEAIKLLEELAKLLKQIPSLKEALEDTEQAIKLLKETAKLSPAEREETIEQISQIISGILIEIESELLK
# B28: LC3A_free_46_2354 (protein)
# chain: VEAKIEVDLLHEDEEVLKKAVEAIKEAAKKIAKKYGLKVEIKEKIEKLPDGSYFAEIEITLKGEDKETLEKAVNELINEIDEIAKKYDVAAIISYEIIEK
# Molecular target: MAP1LC3A, Q9H492
# Experiment: median log2 fold change of GCK-ALFA target abundance (FLAG IP / Myc IP barcode read proportion) (log2 ratio); each designed protein is fused to an ALFA-tag nanobody in HEK293 cells to bring the named protein to FLAG-tagged glucokinase (GCK); Myc marks an untargeted standard; higher = target protein stabilised (more abundant)
# Conditions: target protein: 3xFLAG-MCP-GCK-ALFA reporter; HEK293 landing pad (RPLP)
# Summary of the method: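 An ALFA-nanobody-fused binder library was recombined into HEK293 landing-pad cells and induced with 2 μg mL^−1 doxycycline. Cells were transfected with a plasmid expressing a FLAG-tagged target and a Myc-tagged standard. After 48 h, lysates underwent anti-FLAG and anti-Myc immunoprecipitation, and circular RNA barcodes were reverse transcribed, amplified and sequenced. Target abundance is the per-binder median log2 ratio of FLAG to Myc barcode read proportions. Barcodes needed ≥10^−7 proportion in both replicates, binders ≥3 barcodes per replicate, and a 10^−6 pseudocount was added; the two replicates were pooled.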
row,Binder,median log2 fold change
1,B1,0.156
2,B2,0.0777
3,B3,0.104
4,B4,-8.53e-05
5,B5,-0.0908
6,B6,0.0772
7,B7,-0.304
8,B8,-0.618
9,B9,0.164
10,B10,-0.379
11,B11,-0.897
12,B12,-0.355
13,B13,-0.0575
14,B14,-0.217
15,B15,-0.582
16,B16,0.219
17,B17,0.15
18,B18,0.24
19,B19,0.0352
20,B20,0.0931
21,B21,0.202
22,B22,0.451
23,B23,-0.0764
24,B24,-0.77
25,B25,0.257
26,B26,-0.27
27,B27,0.148
28,B28,-1.38e-07
